# Compounds with a hit are over-represented: about 19% of the library has one in this group of screens.
# TDP1 cell CPT – growth inhibition of DT40 Tdp1-/-;hTDP1 cells with camptothecin (screen for TDP1 inhibitors); chicken DT40 Tdp1-/-;hTDP1 cells + 20 nM CPT, ATP luminescence, 48 h; Potency, µM (series often up to 46.2 µM), for the others: at the top dose activity change, negative = growth inhibition, usual class: inhibitors; 420,000 compounds, 12% hits; AID 686979; also: nearly all actives have a fitted effect of over 55% in size
#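 Chicken DT40 Tdp1-/- cells complemented with human TDP1, 400 cells/well, exposed to compounds plus 20 nM camptothecin for at least 48 h at 37 C; viability read as ATP content by CellTiter-Glo luminescence.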
# RORg inh – blocks mouse ROR gamma transcriptional activity. P51450. Drosophila S2 Gal4-RORgamma UAS-luciferase reporter, 20 h. Potency, µM (titrated, usually from 53.6 µM), for the others: at the highest dose activity change, negative = inhibition, most hits filed as inhibitors. 310,000 compounds, 5.4% hits. AID 2551; also: nearly all actives have a fitted effect of over 60% in size
# Target sequence (P51450 whole entry, looked up, the tested form may be a part): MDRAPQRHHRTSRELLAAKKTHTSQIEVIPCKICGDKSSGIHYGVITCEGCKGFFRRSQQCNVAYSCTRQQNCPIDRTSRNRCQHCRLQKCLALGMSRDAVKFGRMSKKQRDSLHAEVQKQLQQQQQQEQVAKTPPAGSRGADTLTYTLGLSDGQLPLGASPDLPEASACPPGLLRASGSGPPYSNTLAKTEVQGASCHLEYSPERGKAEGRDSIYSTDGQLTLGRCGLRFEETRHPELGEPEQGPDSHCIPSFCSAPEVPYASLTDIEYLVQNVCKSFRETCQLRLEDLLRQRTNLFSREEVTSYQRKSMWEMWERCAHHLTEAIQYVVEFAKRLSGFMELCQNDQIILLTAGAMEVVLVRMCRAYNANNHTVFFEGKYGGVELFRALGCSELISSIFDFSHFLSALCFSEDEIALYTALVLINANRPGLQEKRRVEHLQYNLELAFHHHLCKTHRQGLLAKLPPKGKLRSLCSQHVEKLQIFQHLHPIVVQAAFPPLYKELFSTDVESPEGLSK
#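 Using a luciferase readout, inhibitors were identified by reduced reporter activity in Drosophila cells coexpressing a copper-inducible Gal4–ROR gamma fusion and UAS-driven Photinus luciferase, incubated 20 hr after 700 uM copper sulfate.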
# VP16 counter – Gal4-VP16 reporter inhibition counter-screen | AID 2546 | Potency, µM (highest dose often 53.6 µM), inactives show top-dose activity, negative = inhibition, most hits filed as inhibitors | 310,000 compounds, 3.5% hits | Drosophila S2 Gal4-VP16 UAS-luciferase, luminescence, 20 h;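 also: Gal4-VP16 expression switched on by copper sulfate through the metallothionein promoter; nearly all actives have a fitted effect of over 50% in size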
# TDP1 block – inhibitors of human tyrosyl-DNA phosphodiesterase TDP1; recombinant TDP1, AlphaScreen DNA substrate cleavage; Potency, µM (titrated, usually from 130 µM), for the others: top-dose activity change, negative = inhibition, hits mostly inhibitors; 350,000 compounds, 0.28% hits; also: nearly all actives have a fitted effect of over 40% in size
#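 Compounds were preincubated with Tdp1 (1 nM final) for 15 min at room temperature before substrate (15 nM final) started a 5 min reaction; beads (10 ug/ml final) were then added for 10 min before AlphaScreen detection.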
# DT40 TDP1 no CPT – qHTS for Inhibitors of human tyrosyl-DNA phosphodiesterase 1 (TDP1): qHTS in cells in absence of CPT. Potency, µM (highest dose often 46.2 µM), for inactives: top-dose activity change, negative = growth inhibition, hits mostly inhibitors. 420,000 compounds, 15% hits. DT40 Tdp1-/- hTDP1 cells, no CPT, ATP luminescence, 48 h; also: nearly all actives have a fitted effect of over 55% in size
#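 Readout: luminescence from CellTiter-Glo after 30 min in the dark at RT. Cells: DT40 Tdp1-/- with stable hTDP1, 400/well. Exposure: compounds alone, ≥48 hr, 37 °C.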
# Active calls of the source: *; ? = inconclusive; . = not tested or not shown; ! = a repeat was not active; [ ] = remark or other dose. Calls follow the shape of the dose curve; as a rule, active = well fitted curve in the direction sought with a large enough effect; inconclusive = small, poorly fitted or top-dose-only effect, or another doubt; inactive = no such curve, though single readings can be large; an effect the other way counts as inactive or inconclusive. % is scaled to controls: 0 for no effect and ±100 for the full control effect; potency is read from the fitted curve at half-maximal effect.
SMILES,TDP1 cell CPT,RORg inh,VP16 counter,TDP1 block,DT40 TDP1 no CPT
CCN(CC)c1nc2cc(OC)ccc2cc1C#N,21µM*,?,-2%,?,16µM*
CC(=O)CC1(OC(C)=O)C(=O)N(C)c2ccccc21 (configuration not stated),3.7µM*,6.3µM*,14µM*,5%,2.9µM*
CCn1nc(C)c(/C=N/NC(=O)c2nc3nc(C)cc(C)n3n2)c1C,16%,4%,-1%,.,-1%
Cc1cccc(Nc2c([N+](=O)[O-])cc(C(=O)N3CC(=O)Nc4ccccc43)cc2[N+](=O)[O-])c1,?,-10%,?,8%,?
Cc1ccc(C(=O)OCC(=O)NCCC2=CCCCC2)s1,-15%,-9%,-12%,0%,22%
O=C(Cn1nnc(-c2ccccc2)n1)N/N=C/c1cc([N+](=O)[O-])ccc1O,5.8µM*,-4%,-26%,-1%,4.1µM*
O=C(O)C1OC(Oc2cc3oc(-c4ccccc4)cc(=O)c3c(O)c2O)C(O)C(O)C1O (configuration not stated),23µM*,-4%,-26%,5%,?
COc1ccc(OCC(=O)NCC(c2ccc(OC)cc2)N2CCCCC2)cc1 (configuration not stated),-16%,-2%,-8%,2%,6%
COc1ccc(NC(=O)c2ccccc2N(Cc2ccccc2)S(C)(=O)=O)c(OC)c1,23µM*,?,11%,.,?
CCC(C)NC(=O)c1cc(Sc2cccc(Cl)c2)nc2ccccc12 (configuration not stated),16µM*,.,.,5%,15µM*
CCOC(=O)C1=C(C)Nc2ncnn2C1c1ccc2c(c1)OCO2 (configuration not stated),-9%,-35%,-2%,7%,?
CC(C)NS(=O)(=O)c1ccc(OCC(=O)N2CCN(c3ccccc3F)CC2)cc1,?,.,.,1%,15µM*
COC(=O)c1cccc(NS(=O)(=O)c2cccs2)c1C,-14%,38%,29%,4%,-15%
COc1ccc(Cc2nc3ccc(C(=O)NCc4ncc(C)[nH]4)cc3o2)cc1OC,-25%,4%,9%,2%,12%
c1cncc(OC2CCN(Cc3ccc4c(c3)CN(Cc3ccc5c(c3)OCO5)CCO4)CC2)c1,-12%[9.04 µM],.,.,.,?
CCc1cccc(NC(=O)CSC2=NS(=O)(=O)c3ccccc32)c1,2.6µM*,-34%,-7%,5%,4.1µM*
COc1cccc(CNC(=S)Nc2cc(OC)ccc2OC)c1,-7%,13µM*,?,3%,-28%
Cc1sc2c(c1C)c(=O)n(Cc1ccccc1)c(=O)n2Cc1ccc(F)cc1,-3%,.,.,-3%,-5%
Cc1cc(C)nc(N2CCC(C(=O)N3CCN(c4cc(Cl)ccc4C)CC3)CC2)n1,?,45%,-6%,4%,18µM*
COc1ccc(CC(=O)Nc2sc3c(c2C(=O)Nc2ccccc2)CCCCC3)cc1,-69%,.,.,-9%[12.3 µM],?
CCOc1cc(C2NC(=O)NC(C)=C2C(=O)OCC2CCCCC2)ccc1O (configuration not stated),?,?,-2%,6%,?
CCN(CC)C(=O)C1=C(C)N(Cc2ccc(C(C)(C)C)cc2)C(=O)C(CC(=O)NCC2CCCCC2)C1 (configuration not stated),13µM*,.,.,.,18µM*
CCN=C1SC(CC(=O)NC(N)=O)C(=O)N1CC (configuration not stated),-2%,12%,-2%,-3%,-4%
COc1ccc(N2C(=O)N3[C@H](c4cccc(C)c4)[C@@H]4C(=O)N(Cc5ccccc5)C(=O)[C@@H]4[C@]3(Cc3ccccc3)C2=O)cc1,12µM*,-12%,1%,.,13µM*
Cc1ccc(NC(=O)NC(=S)NC(=O)c2ccccc2)cc1,?,2.5µM*,?,0%,?
SMILES,TDP1 cell CPT,RORg inh,VP16 counter,TDP1 block,DT40 TDP1 no CPT
COc1ccc(C2C(C#N)=C3NC(=O)c4c(sc5c4CCCCC5)N3C3=C2C(=O)CC(C)(C)C3)cc1 (configuration not stated),16µM*,-23%,-19%,8%,23µM*
CC(=O)c1cc2c(cc1NC(=O)C1CCC1)OCO2,25%,-11%,-2%,5%,-12%
NC[C@H](O)c1ccc(O)c(O)c1,?,-20%,-2%,2.2µM*!,?
CCn1c(=O)c2cc(C(=O)Nc3cc(F)ccc3F)sc2c2ccccc21,?,.,.,1%,?
S=c1[nH]nc(CCc2ccccc2)n1-c1ccc(Cl)cc1,?,1.8µM*,?,0%,-20%
O=P(O)(Cc1ccccc1)c1ccccc1,15%,.,.,.,-6%
O=C(NC1CCCCCC1)c1ccc(Br)o1,3%,-4%,4%,3%[0.0935 µM],-2%
Cc1ccc(-c2cn3c(n2)CCCC3)cc1,?,8.9µM*,?,10%,?
O=C(O)CCCN1C(=O)NC2NC(=O)NC21 (configuration not stated),-10%,-1%,-5%,7%,-6%
CS(=O)(=O)N(Cc1ccccc1)c1ccccc1C(=O)O,6%,5%,1%,0%,2%
Nc1cc(=O)[nH]c(SCC(=O)Nc2nnc(-c3ccccc3)s2)n1,4%,-3%,-9%,.,3%
COc1cc2ccc(=O)oc2c(O)c1O,21µM*!,-33%,1%,-2%,?
NNC(=O)c1cc2cc3ccccc3nc2s1,5.2µM*,13µM*,-11%,6%,?
COc1cccc(C(=O)OCC(=O)c2c(N)n(C)c(=O)n(C)c2=O)c1,5%,.,.,-2%[56.1 µM],4%
CC(C)N1CC=C2C(C#N)=C(N)C(C#N)(C#N)C(c3ccccc3)C2C1 (configuration not stated),?,-7%,-1%,11%,14µM*
N#C/C(=C\c1ccc(-c2ccccc2C(=O)O)o1)c1nc2ccccc2[nH]1,?,5%,-5%,-1%[12.3 µM],15µM*
CCCn1c(CCC(=O)Nc2cc(C(=O)OC)cc(C(=O)OC)c2)nc2cccnc21,29µM*,.,.,4%,?
